# Data from PubChem BioAssay (NCATS).
# Inconclusive results are not listed. Where a call stands in place of a potency, no number is given. Activity calls are given as the source filed them. Calls follow the shape of the dose curve; as a rule, active = well fitted curve in the direction sought with a large enough effect; inconclusive = small, poorly fitted or top-dose-only effect, or another doubt; inactive = no such curve, though single readings can be large; an effect the other way counts as inactive or inconclusive.
# System: not listed separately
# Experiment: Inducers of the Endoplasmic Reticulum Stress Response (ERSR) in human glioma: Validation (AID 504836)
# Settings: human glioma cells, ER stress response reporter; series mostly up to 38.3 µM
# In short: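 Stably transfected U87-MG human glioma cells carrying a GRP78-based luminescent sensor were seeded at 1000 cells/well, pin-dosed with compounds and incubated 16 h. Luciferase reagent was then added, and end-point luminescence was read after 10 min at room temperature.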
row,SMILES,outcome
1,COc1cc2nc(N3CCN(C(=O)c4ccco4)CC3)nc(N)c2cc1OC,inactive
2,Cc1cnc(C(=O)NCCc2ccc(S(=O)(=O)NC(=O)NC3CCCCC3)cc2)cn1,inactive
3,CC(=O)Nc1nnc(S(N)(=O)=O)s1,inactive
4,CC(C)OC(=O)C(C)(C)Oc1ccc(C(=O)c2ccc(Cl)cc2)cc1,inactive
5,NC(=O)OCC(COC(N)=O)c1ccccc1,inactive
6,CCN(CC)CCNC(=O)c1cc(Cl)c(N)cc1OC,inactive
7,Nc1nc(N)c2nc(-c3ccccc3)c(N)nc2n1,inactive
8,C[C@]12CC[C@@H]3c4ccc(O)cc4C[C@@H](CCCCCCCCCS(=O)CCCC(F)(F)C(F)(F)F)[C@H]3[C@@H]1CC[C@@H]2O (stereo partly specified),inactive
9,CCN(CC)CCOC(=O)C1(C2CCCCC2)CCCCC1,inactive
10,O=C1Cc2cc(CCN3CCN(c4nsc5ccccc45)CC3)c(Cl)cc2N1,inactive
11,COc1ccc([C@@H]2Sc3ccccc3N(CCN(C)C)C(=O)[C@@H]2OC(C)=O)cc1,inactive

# Molecular target: Ubiquitin carboxyl-terminal hydrolase 1 (Homo sapiens) (UniProt O94782)
# Experiment: Inhibitors of USP1/UAF1: Pilot qHTS (AID 504865);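 also: rhodamine fluorescence freed from ubiquitin-rhodamine substrate followed over time; top concentration of the series differs between compounds; nearly all actives have a fitted effect of over 35% in size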
# Settings: purified USP1/UAF1, Ub-rhodamine cleavage fluorescence; series mostly up to 114 µM
# In short: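 1nM USP1/UAF1 + cpd, 15 min RT; start w/ Ub-Rho 150nM final; kinetic FL 480/540 nm, 6 reads q60 s. Buffer 50mM HEPES pH 7.8, 0.5mM EDTA, 1mM TCEP, 0.01% Tween-20, 0.1 mg/ml BSA.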
# Sequence of Ubiquitin carboxyl-terminal hydrolase 1 (Homo sapiens) (O94782 whole entry, looked up): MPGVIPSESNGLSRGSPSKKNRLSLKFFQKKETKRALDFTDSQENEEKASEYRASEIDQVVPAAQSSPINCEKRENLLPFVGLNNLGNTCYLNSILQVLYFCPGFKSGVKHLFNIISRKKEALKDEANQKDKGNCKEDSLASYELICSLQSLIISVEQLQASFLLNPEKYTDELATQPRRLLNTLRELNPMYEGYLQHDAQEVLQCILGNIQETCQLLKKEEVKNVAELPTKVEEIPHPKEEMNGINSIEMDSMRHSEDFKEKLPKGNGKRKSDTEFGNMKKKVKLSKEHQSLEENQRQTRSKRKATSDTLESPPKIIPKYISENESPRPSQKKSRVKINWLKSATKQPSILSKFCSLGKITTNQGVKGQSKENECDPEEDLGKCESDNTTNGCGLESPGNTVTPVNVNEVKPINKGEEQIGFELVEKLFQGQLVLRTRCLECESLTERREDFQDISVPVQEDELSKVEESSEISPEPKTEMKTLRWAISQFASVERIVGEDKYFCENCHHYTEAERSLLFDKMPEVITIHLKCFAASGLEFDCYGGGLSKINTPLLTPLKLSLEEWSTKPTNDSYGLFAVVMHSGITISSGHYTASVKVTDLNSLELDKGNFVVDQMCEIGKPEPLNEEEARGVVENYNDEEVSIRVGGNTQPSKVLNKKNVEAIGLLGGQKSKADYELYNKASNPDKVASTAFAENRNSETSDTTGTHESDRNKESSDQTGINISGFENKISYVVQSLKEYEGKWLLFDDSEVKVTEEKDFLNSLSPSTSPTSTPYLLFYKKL
row,SMILES,Potency
1,COc1cc([C@@H]2c3cc4c(cc3[C@H](O)[C@H]3COC(=O)[C@H]23)OCO4)cc(OC)c1OC,inactive
2,O=C(O)c1ccc2[nH]cc(CCCCN3CC=C(c4ccccc4)CC3)c2c1,inactive
3,COC1(CS(=O)c2ccccc2)CCN(CCc2c[nH]c3ccc(F)cc23)CC1 (stereo unspecified),inactive
4,C#CCN(C)[C@H](C)Cc1ccccc1,inactive
5,CS(=O)c1ccc(-c2nc(-c3ccc(F)cc3)c(-c3ccncc3)[nH]2)cc1 (stereo unspecified),inactive
6,C[C@]12CC[C@@H]3c4ccc(O)cc4C[C@@H](CCCCCCCCCS(=O)CCCC(F)(F)C(F)(F)F)[C@H]3[C@@H]1CC[C@@H]2O (stereo partly specified),inactive
7,CN(C)CCN(C)CCc1ccc(Cl)c(Cl)c1,inactive

# Molecular target: DNA dC->dU-editing enzyme APOBEC-3G (Homo sapiens) (UniProt Q9HC16)
# Experiment: qHTS for inhibitors of Vif-A3G interactions: Validation (AID 588379)
# Settings: Vif-A3G protein interaction assay; series mostly up to 46.1 µM
# In short: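 Yellow fluorescence (Ex 488, Em 500-530) of Vif-coexpressing HeLa A3G-eYFP cells, scanned by Acumen cytometer, reports blocked A3G degradation. Cells plated at 700/well overnight at 37 deg C before compound addition, then a further overnight compound incubation at 37 deg C.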
# Sequence of DNA dC->dU-editing enzyme APOBEC-3G (Homo sapiens) (Q9HC16 whole entry, looked up): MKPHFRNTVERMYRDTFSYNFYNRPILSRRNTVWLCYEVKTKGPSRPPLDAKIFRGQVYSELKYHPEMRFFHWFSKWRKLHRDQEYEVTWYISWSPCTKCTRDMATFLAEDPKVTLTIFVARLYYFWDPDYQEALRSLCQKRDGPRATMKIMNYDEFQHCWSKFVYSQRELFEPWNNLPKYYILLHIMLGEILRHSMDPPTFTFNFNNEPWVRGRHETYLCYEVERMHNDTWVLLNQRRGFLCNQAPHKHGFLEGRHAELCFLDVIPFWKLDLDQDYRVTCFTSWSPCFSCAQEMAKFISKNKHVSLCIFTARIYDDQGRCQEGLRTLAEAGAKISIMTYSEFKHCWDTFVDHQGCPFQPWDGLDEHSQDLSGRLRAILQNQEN
row,SMILES,outcome
1,COC1(CS(=O)c2ccccc2)CCN(CCc2c[nH]c3ccc(F)cc23)CC1 (stereo unspecified),inactive
2,C#CCN(C)[C@H](C)Cc1ccccc1,inactive
3,CN(C)CCN(C)CCc1ccc(Cl)c(Cl)c1,inactive
